# Experimental data as given in the supplement of paper PMC10849652.
# Targets with a hit are over-represented here; the source holds about 7,900 in all. About 0.6% of all pairs of compound and target were hits. Unmarked numbers belong to inactive results.
# How the values were obtained:
# Test in all cases: log2 fold change, soluble protein after heating vs DMSO (PISA); higher = thermal stabilisation; K562 cells, 10 uM, 30 min; active = over 0.2 and 3.5 SD of the protein, either way, in both replicates (recomputed)
# IRAK-1-4 Inhibitor I = compound: C1COCCN1CCN2C3=CC=CC=C3N=C2NC(=O)C4=CC(=CC=C4)[N+](=O)[O-] [IRAK-1-4 Inhibitor I]
# Outline: (§1)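 Aliquots of K562 cells (2×10^6 cells/mL) treated with 10 μM compound for 30 min were heated for 3 min over 48°C-58°C. After pooling and extraction in PBS with 0.5% NP-40 at 4°C, soluble protein from a 21,000xg, 90 min spin was quantified by TMTpro 16plex LC-MS/MS with channel sums equalised. Thermal stability is expressed against control samples, from duplicates, as a log2 fold change.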
# ibrutinib = compound: C=CC(=O)N1CCC[C@@H](n2nc(-c3ccc(Oc4ccccc4)cc3)c3c(N)ncnc32)C1 [ibrutinib]
# Outline: as §1
# [1] = compound: CC(=O)c1cnc2ccc(-c3cc(Cl)c(O)c(Cl)c3)nc2c1N[C@H]1CC[C@H](CN(C)C)CC1
# Outline: as §1
# ralimetinib = compound: CC(C)(C)Cn1c(N)nc2ccc(-c3[nH]c(C(C)(C)C)nc3-c3ccc(F)cc3)nc21 [ralimetinib]
# Outline: as §1
# [2] = compound: CC(C)(O)CC(=O)NCCn1ccc2ncnc(Nc3ccc(Oc4cccc(C(F)(F)F)c4)c(Cl)c3)c21
# Outline: as §1
# [3] = compound: CC(C)C1=C2N=C(C=C(N2N=C1)NCC3=CC=CC=C3)NCCCCCCN
# Outline: as §1
# [4] = compound: CC(C)C[C@@H](C=O)NC(=O)[C@H](CC(C)C)NC(=O)[C@H](CC(C)C)NC(=O)OCc1ccccc1
# Outline: as §1
# pinometostat = compound: CC(C)N(C[C@H]1O[C@@H](n2cnc3c(N)ncnc32)[C@H](O)[C@@H]1O)[C@H]1C[C@@H](CCc2nc3cc(C(C)(C)C)ccc3[nH]2)C1 [pinometostat]
# Outline: as §1
# [5] = compound: CC1=C(C(CC(=O)N1)C2=CC=C(C=C2)C(F)(F)F)C(=O)NC3=C(C=C4C(=C3)C=NN4)F
# Outline: as §1
# [6] = compound: CC1=C(C2=C(C=C1)C(=O)C3=CC=CC=C3N2CCCN)C
# Outline: as §1
# Chain of UniProt P51956 (P51956 whole entry, looked up): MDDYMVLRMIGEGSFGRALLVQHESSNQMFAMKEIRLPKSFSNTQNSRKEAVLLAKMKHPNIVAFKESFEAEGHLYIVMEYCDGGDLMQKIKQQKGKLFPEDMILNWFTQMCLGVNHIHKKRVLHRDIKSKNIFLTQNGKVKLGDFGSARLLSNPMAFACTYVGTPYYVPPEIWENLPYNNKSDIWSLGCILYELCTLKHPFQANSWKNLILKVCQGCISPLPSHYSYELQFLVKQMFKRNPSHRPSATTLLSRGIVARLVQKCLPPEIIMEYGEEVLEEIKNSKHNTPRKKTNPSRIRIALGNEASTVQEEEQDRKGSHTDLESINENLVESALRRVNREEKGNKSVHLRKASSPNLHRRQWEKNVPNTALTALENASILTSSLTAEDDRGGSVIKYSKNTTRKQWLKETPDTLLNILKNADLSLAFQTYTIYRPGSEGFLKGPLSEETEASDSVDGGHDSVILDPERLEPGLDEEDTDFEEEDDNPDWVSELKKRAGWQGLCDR
# Chain of UniProt P22059 (P22059 whole entry, looked up): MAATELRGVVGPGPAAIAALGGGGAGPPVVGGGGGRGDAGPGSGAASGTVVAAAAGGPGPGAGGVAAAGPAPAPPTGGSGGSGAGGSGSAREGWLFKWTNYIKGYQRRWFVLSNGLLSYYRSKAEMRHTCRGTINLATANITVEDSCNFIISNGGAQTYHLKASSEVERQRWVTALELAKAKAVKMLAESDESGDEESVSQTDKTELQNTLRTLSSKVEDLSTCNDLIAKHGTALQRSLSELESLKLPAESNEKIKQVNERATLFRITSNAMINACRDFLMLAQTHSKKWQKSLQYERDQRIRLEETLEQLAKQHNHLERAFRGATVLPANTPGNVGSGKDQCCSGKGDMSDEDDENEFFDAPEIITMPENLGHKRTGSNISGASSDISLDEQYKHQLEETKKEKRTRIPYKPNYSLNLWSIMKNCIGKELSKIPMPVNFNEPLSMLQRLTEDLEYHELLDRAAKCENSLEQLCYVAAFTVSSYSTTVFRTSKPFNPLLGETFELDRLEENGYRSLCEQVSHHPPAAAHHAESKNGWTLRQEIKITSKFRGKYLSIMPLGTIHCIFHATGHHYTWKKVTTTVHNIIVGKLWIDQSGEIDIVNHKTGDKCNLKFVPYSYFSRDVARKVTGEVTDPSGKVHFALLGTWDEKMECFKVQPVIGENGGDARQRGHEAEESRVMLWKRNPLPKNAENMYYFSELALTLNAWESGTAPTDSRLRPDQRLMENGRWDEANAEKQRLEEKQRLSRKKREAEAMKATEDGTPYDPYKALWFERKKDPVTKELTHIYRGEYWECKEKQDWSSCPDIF
# Chain of UniProt Q5VVJ2 (Q5VVJ2 whole entry, looked up): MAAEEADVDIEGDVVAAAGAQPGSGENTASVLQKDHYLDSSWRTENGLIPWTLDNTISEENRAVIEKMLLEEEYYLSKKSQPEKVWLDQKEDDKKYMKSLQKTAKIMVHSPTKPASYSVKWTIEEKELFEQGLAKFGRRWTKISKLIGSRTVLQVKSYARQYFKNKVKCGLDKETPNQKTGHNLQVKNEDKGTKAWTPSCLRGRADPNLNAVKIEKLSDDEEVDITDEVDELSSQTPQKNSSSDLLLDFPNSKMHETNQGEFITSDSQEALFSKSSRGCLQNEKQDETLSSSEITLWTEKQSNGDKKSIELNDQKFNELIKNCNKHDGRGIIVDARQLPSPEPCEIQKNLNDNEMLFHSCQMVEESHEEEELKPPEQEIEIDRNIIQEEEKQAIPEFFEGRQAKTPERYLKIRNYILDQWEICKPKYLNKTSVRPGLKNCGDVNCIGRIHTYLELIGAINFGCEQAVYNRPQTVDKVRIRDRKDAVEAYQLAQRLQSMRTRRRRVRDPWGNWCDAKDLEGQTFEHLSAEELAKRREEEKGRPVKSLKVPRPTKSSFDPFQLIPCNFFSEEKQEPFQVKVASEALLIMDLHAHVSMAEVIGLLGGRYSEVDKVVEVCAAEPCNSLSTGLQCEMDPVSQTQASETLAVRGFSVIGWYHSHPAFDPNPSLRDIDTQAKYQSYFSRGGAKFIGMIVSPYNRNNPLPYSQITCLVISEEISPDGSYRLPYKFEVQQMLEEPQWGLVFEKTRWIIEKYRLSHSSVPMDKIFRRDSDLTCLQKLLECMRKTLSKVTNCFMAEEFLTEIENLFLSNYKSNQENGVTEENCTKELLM
# Chain of UniProt Q70IA6 (Q70IA6 whole entry, looked up): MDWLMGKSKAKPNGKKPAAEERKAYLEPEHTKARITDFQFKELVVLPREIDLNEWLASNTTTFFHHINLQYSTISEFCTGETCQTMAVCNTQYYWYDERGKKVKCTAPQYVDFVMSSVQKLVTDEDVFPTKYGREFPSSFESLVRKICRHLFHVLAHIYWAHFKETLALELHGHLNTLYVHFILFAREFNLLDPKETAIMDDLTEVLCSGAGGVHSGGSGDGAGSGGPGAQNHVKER
# Chain of UniProt P40261 (P40261 whole entry, looked up): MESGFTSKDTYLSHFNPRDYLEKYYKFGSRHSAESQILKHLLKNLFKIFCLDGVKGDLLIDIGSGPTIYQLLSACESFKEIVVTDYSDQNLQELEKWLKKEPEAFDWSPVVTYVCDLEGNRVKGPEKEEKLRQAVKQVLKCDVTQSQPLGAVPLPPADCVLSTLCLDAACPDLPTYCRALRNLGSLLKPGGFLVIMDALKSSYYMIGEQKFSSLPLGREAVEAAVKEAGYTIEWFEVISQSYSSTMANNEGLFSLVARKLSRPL
# Chain of UniProt B2RBV5 (B2RBV5 whole entry, looked up): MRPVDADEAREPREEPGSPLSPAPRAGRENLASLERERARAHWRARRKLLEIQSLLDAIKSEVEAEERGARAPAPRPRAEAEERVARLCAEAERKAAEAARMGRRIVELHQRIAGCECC
# Chain of UniProt Q9H8H0 (Q9H8H0 whole entry, looked up): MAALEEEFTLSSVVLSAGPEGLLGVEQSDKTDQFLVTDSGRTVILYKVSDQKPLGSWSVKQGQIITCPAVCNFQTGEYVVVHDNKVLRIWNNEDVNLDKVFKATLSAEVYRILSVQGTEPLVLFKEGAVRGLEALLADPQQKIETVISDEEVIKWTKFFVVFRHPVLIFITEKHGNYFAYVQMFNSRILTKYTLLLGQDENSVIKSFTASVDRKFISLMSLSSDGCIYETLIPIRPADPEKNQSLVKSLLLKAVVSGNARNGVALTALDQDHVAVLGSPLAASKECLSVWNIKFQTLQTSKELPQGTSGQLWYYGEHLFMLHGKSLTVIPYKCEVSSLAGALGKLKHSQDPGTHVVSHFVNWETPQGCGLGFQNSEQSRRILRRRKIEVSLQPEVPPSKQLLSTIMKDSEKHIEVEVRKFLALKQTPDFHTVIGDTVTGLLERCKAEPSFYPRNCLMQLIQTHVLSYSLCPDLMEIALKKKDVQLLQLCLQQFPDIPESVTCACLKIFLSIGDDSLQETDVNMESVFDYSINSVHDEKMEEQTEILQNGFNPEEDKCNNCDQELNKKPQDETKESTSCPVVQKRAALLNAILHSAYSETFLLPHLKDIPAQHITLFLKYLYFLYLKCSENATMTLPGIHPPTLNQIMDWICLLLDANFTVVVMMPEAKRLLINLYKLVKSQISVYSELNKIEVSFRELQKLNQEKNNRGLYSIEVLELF
# Chain of UniProt O15460 (O15460 whole entry, looked up): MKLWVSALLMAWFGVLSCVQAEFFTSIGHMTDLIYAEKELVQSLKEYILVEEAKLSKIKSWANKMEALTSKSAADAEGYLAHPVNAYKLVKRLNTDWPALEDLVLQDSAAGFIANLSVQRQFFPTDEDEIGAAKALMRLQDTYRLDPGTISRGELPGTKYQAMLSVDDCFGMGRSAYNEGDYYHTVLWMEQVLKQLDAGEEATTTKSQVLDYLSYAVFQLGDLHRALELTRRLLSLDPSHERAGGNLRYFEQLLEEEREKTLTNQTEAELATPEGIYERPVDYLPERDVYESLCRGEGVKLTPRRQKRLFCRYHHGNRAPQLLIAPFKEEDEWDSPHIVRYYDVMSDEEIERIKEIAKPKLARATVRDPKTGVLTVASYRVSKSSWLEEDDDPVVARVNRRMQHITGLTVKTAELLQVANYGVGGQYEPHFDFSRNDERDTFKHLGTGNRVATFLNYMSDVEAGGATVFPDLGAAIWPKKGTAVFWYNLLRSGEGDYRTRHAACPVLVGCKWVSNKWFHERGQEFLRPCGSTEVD
# Chain of UniProt Q9Y605 (Q9Y605 whole entry, looked up): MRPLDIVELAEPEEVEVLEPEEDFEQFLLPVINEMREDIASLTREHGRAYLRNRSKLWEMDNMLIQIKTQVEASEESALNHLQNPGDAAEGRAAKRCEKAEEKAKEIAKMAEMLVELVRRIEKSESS
# Chain of UniProt P40692 (P40692 whole entry, looked up): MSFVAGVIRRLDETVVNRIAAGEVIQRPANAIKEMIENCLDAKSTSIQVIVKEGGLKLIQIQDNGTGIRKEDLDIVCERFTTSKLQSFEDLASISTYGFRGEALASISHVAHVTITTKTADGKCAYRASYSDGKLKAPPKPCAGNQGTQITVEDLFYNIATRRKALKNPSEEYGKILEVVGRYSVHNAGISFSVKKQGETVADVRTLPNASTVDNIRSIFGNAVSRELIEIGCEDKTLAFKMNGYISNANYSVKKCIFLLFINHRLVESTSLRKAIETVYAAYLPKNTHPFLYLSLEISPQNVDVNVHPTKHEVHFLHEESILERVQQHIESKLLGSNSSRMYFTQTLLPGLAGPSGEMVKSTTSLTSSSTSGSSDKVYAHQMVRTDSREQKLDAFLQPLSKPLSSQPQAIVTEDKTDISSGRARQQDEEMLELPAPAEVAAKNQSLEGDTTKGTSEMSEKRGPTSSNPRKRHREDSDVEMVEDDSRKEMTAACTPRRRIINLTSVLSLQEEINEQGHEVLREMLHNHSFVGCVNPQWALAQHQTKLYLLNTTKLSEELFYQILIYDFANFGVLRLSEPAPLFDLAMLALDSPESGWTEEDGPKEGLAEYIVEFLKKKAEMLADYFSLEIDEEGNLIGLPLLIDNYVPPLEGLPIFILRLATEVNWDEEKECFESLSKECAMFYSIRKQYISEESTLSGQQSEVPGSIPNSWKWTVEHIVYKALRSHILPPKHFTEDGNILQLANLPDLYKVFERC
Target,log2 fold change (IRAK-1-4 Inhibitor I),log2 fold change (ibrutinib),log2 fold change [1],log2 fold change (ralimetinib),log2 fold change [2],log2 fold change [3],log2 fold change [4],log2 fold change (pinometostat),log2 fold change [5],log2 fold change [6]
OSBP (UniProt P22059),0,-0.067,-0.029,-0.009,-0.076,0.091,0.017,-0.002,-0.052,0.024
MRFAP1 (UniProt Q9Y605),0.218,-0.017,0.206,-0.022,–,-0.056,0.437,-0.016,0.28,-0.339
NOL11 (UniProt Q9H8H0),0.036,0.031,0.002,-0.028,0.037,0.21,-0.017,-0.014,-0.002,0.304 (active)
MT-ND2 (UniProt P03891),-0.021,-0.042,-0.171,-0.119,–,-0.221,-0.089,-0.075,-0.076,0.113
MUL1 (UniProt Q969V5),0.009,0.009,-0.113,-0.008,-0.068,-0.004,0.027,0.021,-0.016,-0.01
NA isoform 3 (UniProt Q4G0T1),0.007,-0.1,-0.146,-0.118,–,-0.022,0.155,-0.043,0.079,-0.109
MITD1 (UniProt Q8WV92),-0.043,0.03,0,-0.002,-0.296,-0.77 (active),-0.002,0.082,-0.101,0.047
PAFAH2 (UniProt Q99487),0.106,0.048,-0.012,-0.033,–,0.025,0.007,-0.011,–,0.02
NFYB (UniProt P25208),0.07,-0.051,0.019,0.016,–,0.054,-0.007,-0.043,0.026,0.411 (active)
MRPL47 (UniProt Q9HD33),-0.11,0.022,0.003,0.056,0.016,-0.001,0.071,0.181,0.047,-0.083
NDUFA12 (UniProt Q9UI09),0.05,-0.078,-0.04,-0.043,-0.128,-0.31 (active),0.021,-0.06,-0.012,0.122
MSTO1 (UniProt Q9BUK6),0.012,0.009,-0.003,-0.028,-0.162,-0.105,-0.003,-0.002,-0.027,0.043
"NA, A0A2R8Y3M9",0.087,0.215,-0.207,-0.08,–,–,0.056,-0.001,0.253,–
"MTHFD1, A0A384N5Y3",–,0.002,-0.085,0,-0.034,–,-0.008,–,-0.024,0.049
NA (UniProt J3KR12),-0.191,-0.159,–,0.011,-0.1,–,0.017,0.053,0.046,–
NKTR (UniProt P30414),–,-0.191,–,–,–,0.084,–,–,–,–
MLST8 (UniProt Q9BVC4),0.002,-0.048,0.099,–,-0.049,-0.136,–,-0.093,0.02,0.037
NOS1AP (UniProt O75052),–,-0.061,–,0.07,-0.073,-0.026,1.38 (active),–,–,0.154
MOB2 isoform 3 (UniProt Q70IA6),–,-0.061,–,0.039,-0.15,-0.01,-0.021,–,-0.037,0.106
MSANTD2 (UniProt Q6P1R3),–,–,–,–,0.047,–,–,–,–,0.012
NOLC1 isoform 3 (UniProt Q14978),–,–,–,–,–,0.151,–,–,–,–
NPC1L1 (UniProt Q9UHC9),0.014,0.047,-0.008,–,–,–,–,-0.136,-0.614,0.085
MITF (UniProt O75030),0.166,–,-0.212,–,–,-0.581 (active),–,0.074,0.158,–
NEK3 (UniProt P51956),0.104,–,-0.184,-0.168,-0.015,0.127,0.098,-0.015,-0.028,0.018
MON1A (UniProt Q86VX9),-0.005,0.231,–,-0.213,-0.012,-0.151,0.032,0.002,0.049,0.129
MYH16 (UniProt Q9H6N6),-0.177,-0.02,0.045,–,–,0.026,–,-0.019,-0.024,0.805 (active)

Target,log2 fold change (IRAK-1-4 Inhibitor I),log2 fold change (ibrutinib),log2 fold change [1],log2 fold change (ralimetinib),log2 fold change [2],log2 fold change [3],log2 fold change [4],log2 fold change (pinometostat),log2 fold change [5],log2 fold change [6]
MYLK (UniProt Q15746),-0.051,-0.101,–,0.524,–,-0.207,-0.181,-0.051,-0.269,-0.136
NIPSNAP2 (UniProt C9J7B1),–,0.052,-0.389,–,–,–,–,–,–,–
NA (UniProt B2RBV5),–,0.069,–,–,-0.037,–,–,–,-0.314,–
NAGPA (UniProt Q9UK23),-0.078,0.228,-0.014,–,0.03,0.112,–,0.052,0.083,-0.062
NNMT (UniProt P40261),0.035,0.06,-0.028,–,-0.026,-0.026,–,0.276 (active),-0.002,-0.006
OSBPL3 (UniProt Q9H4L5),-0.083,–,-0.277,0.309,0.252,0.506,0.206,0.204,-0.165,-0.069
MLH1 (UniProt P40692),–,-0.018,-0.112,–,-0.347,–,–,–,–,0.008
NAP1L1 (UniProt B7Z9C2),-0.147,-0.04,-0.058,–,–,0.359,–,-0.052,0.111,–
P4HA2 (UniProt O15460),-0.072,0.168,–,0.038,0.045,-0.017,0.062,0.06,0.039,0
OAF (UniProt Q86UD1),–,–,–,-0.041,–,0.009,-0.013,–,–,–
"NA, A0A1W2PSA9",–,–,-0.13,0.004,–,–,0.122,–,–,-0.27
MOB3B (UniProt Q86TA1),-0.26,-0.001,-0.026,–,–,-0.169,–,-0.056,-0.116,0.024
NDUFA7 (UniProt M0R0N0),–,-0.109,–,–,–,-0.136,–,–,–,–
NEU3 isoform 2 (UniProt Q9UQ49),–,–,–,–,–,-0.984 (active),–,–,–,–
MYSM1 (UniProt Q5VVJ2),-0.264,0.291,–,-0.022,–,–,-0.061,0.153,–,–
MPHOSPH8 isoform 2 (UniProt Q99549),-0.149,–,0.026,0.271,-0.06,–,0.035,-0.027,–,-0.84 (active)
NUDT6 (UniProt P53370),-0.143,–,–,0.183,-0.106,-0.033,0.035,0.071,-0.161,0.283
ORC3 (UniProt Q9UBD5),–,–,-0.031,–,–,–,–,–,–,–
MRM2 (UniProt Q9UI43),–,–,-0.119,–,–,-0.075,–,–,0.057,0.104
"NA, A0A494C071",-0.011,-0.1,-0.038,–,0.03,–,–,-0.034,0.013,-0.141
NCBP2AS2 (UniProt Q69YL0),–,0.07,0.21,-0.01,–,-0.869 (active),0.026,–,0.089,-0.008
OXR1 isoform 2 (UniProt Q8N573),-0.044,–,-0.123,-0.088,-0.118,–,0.119,0.066,-0.028,0.031
NUDT7 (UniProt P0C024),-0.02,0.205,–,-0.52,-0.467,0,0.207,-0.231,0.129,0.039
NIPSNAP3B (UniProt Q9BS92),0.048,0.082,0.026,–,–,0.045,–,0.056,0.07,0.049
MXRA7 isoform 3 (UniProt P84157),–,–,–,-0.031,–,–,0.151,–,–,–
NCOA5 (UniProt Q9HCD5),-0.136,–,–,-0.012,–,-0.194,0.055,0.048,0.082,–
